HIF-2a block = blocks HIF-2a reporter activity. 786-0 RCC cells HIF-2a reporter, luciferase luminescence, overnight. inhibition, % at 18.8 µM. 0.72% of 360,000 active;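 active = inhibition of the luminescence signal of 40% or more relative to plate controls, in a single-dose primary screen at 18.75 µM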
TRPM1 prom inh = MITF TRPM1 promoter inhibition in SK-MEL-5 cells; 0.83% of 330,000 active; SK-MEL-5 TRPM1 promoter luciferase, 24 h; AID 488899; inhibition, % at 12.5 µM;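 active = mean inhibition across replicates of 60% or more, whatever share of single replicates reaches that level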
CHOP inhibitor = CHOP inhibition in unfolded protein response. inhibition, % at 10 µM. 3.8% of 220,000 active. CHO-K1 CHOP-promoter luciferase, tunicamycin-induced, 15-18 h. AID 2732;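 active = compounds that reduced the stress-induced luciferase reporter signal by more than about 70% of percent inhibition, limit read from the data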;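 also: 0% = tunicamycin plus vehicle and 100% = wells without tunicamycin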
CF NFkB inh = blocks PAF-induced NF-kB reporter in cystic fibrosis cells; 0.86% of 360,000 active; AID 588850; KKLEB NF-kB-GFP reporter, GFP fluorescence overnight; inhibition, % at 5 µM;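 active = at least 50% inhibition at 5 µM, scaled per plate between neutral and stimulator controls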;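 also: PAF is a Pseudomonas aeruginosa culture filtrate used as stimulus; plate controls were PAF-stimulated DMSO wells for no effect and unstimulated DMSO wells for full effect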
KKLEB tox = CF airway cell cytotoxicity counter-screen | KKLEB CF airway cells viability, ATPlite luminescence, overnight; hits give low values; cells stimulated with P. aeruginosa culture filtrate | activity change (cytotoxicity), % at 5 µM | 0.36% of 360,000 active;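 active = corrected activity change at or below -50% at 5 µM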
Peg3 promoter = reduces Peg3 promoter-driven luciferase expression in HeLa; HeLa PEG-Prom luciferase reporter, luminescence, overnight; inhibition, % at 20 µM; 1.7% of 360,000 active; AID 588405;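 active = inhibition of at least 50% at 20 µM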
CHOP inh conf = confirmation of CHOP induction inhibitors; shares compounds with CHOP inhibitor; 45% of 2,100 active; AID 504437; inhibition, % at 10 µM; CHO-CHOP promoter luciferase reporter, tunicamycin-induced, luminescence;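 active = mean of three repeat readings of reporter signal inhibition above a set limit, cut at about 70% in these data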;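 also: 0% = tunicamycin plus vehicle and 100% = wells lacking tunicamycin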
Active calls of the source: *; nt = no result shown. An excerpt weighted towards active compounds, which were near 4.3% of everything screened.

SMILES	HIF-2a block	TRPM1 prom inh	CHOP inhibitor	CF NFkB inh	KKLEB tox	Peg3 promoter	CHOP inh conf
COc1ccccc1-c1cc(C(F)(F)F)nc(S(=O)(=O)CCCC(=O)Nc2cc(C)on2)n1	73*	96*	108*	86*	-66*	106*	125*
CC(=O)Nc1cc2c(cc1NC(=O)Cn1nnc(-c3ccc(C)o3)n1)OCCO2	11	10	21	5	-1	17	nt
CC1(Cc2ccccc2F)C(=O)Nc2c(Cl)ccc(Cl)c21 (configuration not stated)	4	nt	nt	3	-20	9	nt
CC1(C)OC(=O)C2=C(C[C@@H](C3CCCCC3)O[C@H]2c2ccc(F)cc2)O1	6	nt	nt	-1	5	16	nt
CCCCOc1ccc(S(=O)(=O)NNC(=O)C2Cc3c(ccc4ccccc34)O2)cc1 (configuration not stated)	21	-1	98*	-1	0	13	59
CCCN(CC(=O)Nc1ccccc1C)C(=O)COc1c(C)cccc1C	-12	3	nt	4	-7	2	nt
O=C(Oc1ccc[nH]c1=O)C1CC1	5	nt	nt	17	-8	-2	nt
COc1cccc(S(=O)(=O)N(C)C[C@H]2OCc3cnnn3CCCC(=O)N([C@@H](C)CO)C[C@H]2C)c1	6	nt	nt	11	13	2	nt
CCCn1c(SCc2nc3sc(C)c(C)c3c(=O)[nH]2)nc2ccccc2c1=O	15	11	106*	2	-14	27	24
C[C@@H]1CN([C@@H](C)CO)C(=O)c2cc(Br)cnc2O[C@H]1CN(C)C(=O)c1ccc2c(c1)OCO2	13	nt	nt	0	-8	5	nt
Cc1ccc2nc(Nc3ccc4[nH]c(=O)[nH]c4c3)c(-n3nc(C)cc3C)nc2c1	-152	-63	104*	-1	8	-164	114*
CC(C)N(C)c1ncnc2c1ncn2[C@H]1CN(Cc2ccc3c(c2)OCO3)C[C@@H](CO)O1	10	nt	nt	5	-8	0	nt
CC(C)(C)OC(=O)NCc1ccc(NC(=O)c2nc[nH]c2C(=O)NCCN(CCNC(=O)c2[nH]cnc2C(=O)Nc2ccc(CNC(=O)OC(C)(C)C)cc2)CCNC(=O)c2[nH]cnc2C(=O)Nc2ccc(CNC(=O)OC(C)(C)C)cc2)cc1	15	-2	nt	-25	3	9	nt
O=[N+]([O-])c1c(NCCCO)cc(Sc2nc3ccccc3s2)c2nonc12	35	70*	109*	-20	13	101*	71*
CCc1nnc(NC(=O)CSc2ncnc3c2oc2ccccc23)s1	13	14	47	17	-11	44	nt
CCC1CCc2c(sc(NC(=O)c3ccoc3C)c2C(N)=O)C1 (configuration not stated)	-164	-16	102*	-9	3	-110	102*
O=C1CC(c2ccccc2)CC(O)=C1C=Nc1cccc(Cl)c1 (configuration not stated)	6	4	102*	31	-7	1	76*
O=C(CCC(=O)c1ccc(Br)cc1)Nc1cccc(C(F)(F)F)c1	12	-3	108*	1	-2	0	-4
C=C(C)COc1ccc(-c2[nH]ncc2Oc2cccc(OC)c2)c(O)c1	-18	13	103*	4	-2	33	12
CCOc1ccccc1NC(=O)C(=O)CC(=O)c1ccc(OC)cc1	13	6	nt	13	7	12	nt
COC(=O)CS(=O)(=O)c1nnc([C@H](Cc2ccccc2)NC(=O)OC(C)(C)C)o1	45*	79*	111*	66*	-12	104*	94*
Cc1ccccc1CNc1ccc(C(CC(N)=O)NC(=O)c2ccc(Br)cc2)cc1[N+](=O)[O-] (configuration not stated)	4	-11	103*	29	-28	30	24
C=CC(=O)Nc1ccc(N(C)c2ccnc(Nc3ccc(N4CCN(C)CC4)cc3)n2)cc1	26	14	nt	40	-6	46	nt
FC(F)(F)c1nnc2c(Sc3ccccn3)nc3ccccc3n12	-45	46	-17	47	-10	24	nt
Cc1cc2ncn(-c3ncnc4sc5c(c34)CCC(C)C5)c2cc1C (configuration not stated)	20	-8	97*	16	-2	15	14
SMILES	HIF-2a block	TRPM1 prom inh	CHOP inhibitor	CF NFkB inh	KKLEB tox	Peg3 promoter	CHOP inh conf
CC(C)(C)c1cc(NC(=O)Nc2ccc(Cl)cc2Cl)no1	-102	-14	96*	28	-5	-77	13
CN1CCN(c2nc(-c3ccco3)cc(C(F)(F)F)n2)CC1	-5	0	35	12	-6	-5	nt
CC(C)(C)N1C(=O)c2ccccc2NC(=O)N1Cc1ccccc1	11	4	-10	-6	-13	18	nt
Clc1ccccc1/C=N/NC1=Nc2cccc3cccc1c23	-203	-32	98*	-21	-14	-192	-22
COc1cc(NC(=O)c2ccco2)c(C(=O)OCC(=O)c2c[nH]c3ccccc23)cc1OC	0	-7	107*	5	-11	75*	42
COc1ccc2nc(NC(=O)C3CCCN(S(=O)(=O)c4cccs4)C3)sc2c1 (configuration not stated)	5	1	96*	22	1	2	51
COc1ccc(CC(=O)N(CCC2=CCCCC2)c2c(N)n(Cc3ccccc3)c(=O)[nH]c2=O)cc1	13	nt	nt	-14	0	17	nt
CCOC1=C2[C@@H](CN(S(=O)(=O)c3ccc(C)cc3)[C@H]2c2ccccc2Cl)[C@H]2C(=O)NC(=O)[C@H]2C1	9	nt	nt	3	8	-4	nt
Fc1cccc(/C=N/NC(=S)Nc2ccccc2Cl)c1	-280	-45	104*	9	-5	-144	-33
Cc1ccc(NC(=O)CN2C(=O)/C(=C3\SC(=S)N(C4CCS(=O)(=O)C4)C3=O)c3ccccc32)cc1 (configuration not stated)	13	10	-23	33	2	7	nt
Cc1nnc(Sc2cc(NCCO)c([N+](=O)[O-])c3nonc23)s1	25	67*	98*	-10	20	31	-11
CN(C)CCNC(=O)c1coc(=O)c(Br)c1	19	-3	14	-5	-3	10	nt
CCC(C)NC(=O)Nc1ccc(Br)cc1 (configuration not stated)	-145	-19	-9	2	8	-117	nt
COc1ccc(N=c2ssnc2Cl)cc1	-33	4	109*	6	0	-41	2
COc1ccc(Cl)cc1NC(=O)CN(C)C(=O)CCC(=O)c1cc(C)sc1C	9	1	nt	0	15	28	nt
Cc1cc(C)cc(-n2c(N)c(C(=O)Nc3c(C)n(C)n(-c4ccccc4)c3=O)c3nc4ccccc4nc32)c1	-7	-1	105*	14	-45	91*	39

High-throughput results: PubChem, several laboratories
